PubChem BioAssay (NCATS)
Records with an inconclusive call do not appear. Activity calls are given as the source filed them. The call rests on the fitted dose curve; in most records, active means well fitted inhibition curve with a large enough effect; inconclusive means small, poorly fitted or top-dose-only effect; inactive means flat fitted curve, though single readings scatter.

How the values were obtained:
PC15 = assay: qHTS profiling for inhibitors of Plasmodium falciparum proliferation (AID 504749); details: P. falciparum in erythrocytes, SYBR Green DNA, 72 h; series mostly up to 28.7 µM
How it was run: (§1)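 P. falciparum-infected erythrocytes (0.3% parasitemia, 2.5% hematocrit final) were exposed to compounds for 72 h at 37 C in 5% CO2, then lysed with SYBR Green buffer overnight at room temperature; parasite DNA fluorescence was normalized to artemisinin and DMSO controls.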

TAB109 = assay: as above; details: P. falciparum in erythrocytes, SYBR Green DNA, 72 h; series mostly up to 28.7 µM
How it was run: as §1

TAB165 = assay: as above; details: P. falciparum in erythrocytes, SYBR Green DNA, 72 h; series mostly up to 28.7 µM
How it was run: as §1

W2 = assay: as above; details: P. falciparum in erythrocytes, SYBR Green DNA, 72 h; series mostly up to 28.7 µM
How it was run: as §1

CRL-7250 = normal cell line; assay: Cytotoxic Profiling of Annotated Libraries Using Quantitative High-Throughput Screening (AID 1296008); details: Five cell lines viability, CellTiter-Glo ATP luminescence, 48-72 h; max response: active compounds read low; on max response: on the % scale 0 is the no-effect control and ±100 the full control effect
How it was run: (§2)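 Compounds were pin-transferred onto cells and incubated 48 or 72 hr at 37 degree Celsius, 95% humidity. CellTiter-Glo was added, plates sat 10 min at room temperature, then ATP-coupled luminescence was imaged as the viability read-out.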

HEK293 = assay: as above; details: Five cell lines viability, CellTiter-Glo ATP luminescence, 48-72 h; max response: active compounds read low
How it was run: as §2

HaCat [1] = assay: as above; details: Five cell lines viability, CellTiter-Glo ATP luminescence, 48-72 h; max response: active compounds read low
How it was run: as §2

KB-3-1 = assay: as above; details: Five cell lines viability, CellTiter-Glo ATP luminescence, 48-72 h; max response: active compounds read low
How it was run: as §2

NIH3T3 [2] = assay: as above; details: Five cell lines viability, CellTiter-Glo ATP luminescence, 48-72 h; max response: active compounds read low
How it was run: as §2

HACAT [3] = assay: qHTS assay to identify novel small-molecules to repurpose for Merkel cell carcinoma treatment (AID 1296009); details: MCC and control cell lines, CellTiter-Glo viability, 72 h; at 44.8 µM (top of the series) unless noted; on activity change, negative = cytotoxicity: on the % scale 0 is the no-effect control and ±100 the full control effect
How it was run: (§3)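 Cells exposed to NPC (8-point) and MIPE (11-point) compound dilutions for 72 hr at 37 degree celsius; viability read by CellTiter-Glo luminescence, normalized to no-cell and DMSO in-plate controls.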

MCC-13 = assay: as above; details: MCC and control cell lines, CellTiter-Glo viability, 72 h; series mostly up to 46 µM
How it was run: as §3

MCC-26 = assay: as above; details: MCC and control cell lines, CellTiter-Glo viability, 72 h; series mostly up to 46 µM
How it was run: as §3

NIH3T3 [4] = assay: as above; details: MCC and control cell lines, CellTiter-Glo viability, 72 h; at 44.8 µM (top of the series) unless noted
How it was run: as §3

PC26 = assay: qHTS profiling for inhibitors of Plasmodium falciparum proliferation (AID 504749); details: P. falciparum in erythrocytes, SYBR Green DNA, 72 h; series mostly up to 28.7 µM
How it was run: as §1

PC49 = assay: as above; details: P. falciparum in erythrocytes, SYBR Green DNA, 72 h; series mostly up to 28.7 µM
How it was run: as §1

SC27B = assay: as above; details: P. falciparum in erythrocytes, SYBR Green DNA, 72 h; series mostly up to 28.7 µM
How it was run: as §1

TAB113 = assay: as above; details: P. falciparum in erythrocytes, SYBR Green DNA, 72 h; series mostly up to 28.7 µM
How it was run: as §1

HEK293T = assay: qHTS assay to identify novel small-molecules to repurpose for Merkel cell carcinoma treatment (AID 1296009); details: MCC and control cell lines, CellTiter-Glo viability, 72 h; at 44.8 µM (top of the series) unless noted; on activity change, negative = cytotoxicity: on the % scale 0 is the no-effect control and ±100 the full control effect
How it was run: as §3

MKL-1 = assay: as above; details: MCC and control cell lines, CellTiter-Glo viability, 72 h; series mostly up to 46 µM
How it was run: as §3

MKL-2 = assay: as above; details: MCC and control cell lines, CellTiter-Glo viability, 72 h; series mostly up to 46 µM
How it was run: as §3
Further: nearly all actives have a fitted effect of over 60% in size.
Potency means the concentration at half of the fitted maximal effect.

O=C1OCCN1/N=C/c1ccc([N+](=O)[O-])o1
inactive: Potency (PC15) | max response (CRL-7250) -8.39% | max response (HEK293) -25% | outcome (HaCat [1]) | max response (KB-3-1) -3.42% | outcome (NIH3T3 [2]) | outcome (HACAT [3]) | Potency (MCC-13) | Potency (MCC-26) | outcome (NIH3T3 [4])
active: Potency (TAB109) 7940 nM | Potency (TAB165) 11200 nM | Potency (W2) 15100 nM

CCC(=O)c1c(O)cc(O)cc1O
inactive: Potency (PC15) | Potency (PC26) | Potency (PC49) | Potency (SC27B) | Potency (TAB109) | Potency (TAB113) | Potency (TAB165) | Potency (W2) | max response (CRL-7250) 1.93% | outcome (HEK293) | max response (HaCat [1]) 3.62% | max response (NIH3T3 [2]) 0.801% | outcome (HEK293T) | Potency (MCC-13) | Potency (MCC-26) | Potency (MKL-1) | Potency (MKL-2)

Cc1ccc(Nc2c(F)cccc2Cl)c(CC(=O)O)c1
inactive: outcome (CRL-7250) | max response (HEK293) 2.42% | outcome (HaCat [1]) | max response (NIH3T3 [2]) 2.46% | outcome (HACAT [3]) | Potency (MCC-13) | Potency (MCC-26) | Potency (MKL-1) | Potency (MKL-2)

O=c1ccc2ccccc2o1
inactive: Potency (PC15) | Potency (PC26) | Potency (PC49) | Potency (SC27B) | Potency (TAB109) | Potency (TAB113) | Potency (TAB165) | Potency (W2) | outcome (CRL-7250) | outcome (HEK293) | max response (HaCat [1]) -0.31% | max response (KB-3-1) -9.75% | outcome (NIH3T3 [2]) | outcome (HEK293T) | Potency (MCC-13) | Potency (MKL-1) | Potency (MKL-2) | outcome (NIH3T3 [4])

CCn1cc(C(=O)O)c(=O)c2cnc(N3CCCC3)nc21
inactive: Potency (PC15) | Potency (PC26) | Potency (PC49) | Potency (SC27B) | Potency (TAB109) | Potency (TAB113) | Potency (TAB165) | Potency (W2) | max response (CRL-7250) 4.85% | max response (HEK293) 1.04% | max response (HaCat [1]) -10.2% | max response (KB-3-1) 8.93% | max response (NIH3T3 [2]) -2.06% | activity change, negative = cytotoxicity (MCC-13) 5.05% [at 9.22 µM] | activity change, negative = cytotoxicity (MCC-26) -5.4% [at 9.22 µM] | activity change, negative = cytotoxicity (MKL-1) 1.32% [at 9.22 µM] | activity change, negative = cytotoxicity (MKL-2) 14.9% [at 9.22 µM]

COCc1c(C(C)C)nc(C(C)C)c(/C=C/[C@@H](O)C[C@@H](O)CC(=O)O)c1-c1ccc(F)cc1
active: Potency (CRL-7250) 59.6 nM | Potency (HEK293) 531 nM | Potency (HaCat [1]) 841 nM | Potency (KB-3-1) 1840 nM | Potency (NIH3T3 [2]) 2370 nM | Potency (MCC-13) 1190 nM | Potency (MKL-1) 750 nM
inactive: Potency (PC15) | Potency (PC26) | Potency (PC49) | Potency (TAB109) | Potency (TAB113) | Potency (TAB165)

COc1c2occc2c(OC)c2c(=O)cc(C)oc12
inactive: Potency (PC15) | Potency (PC26) | Potency (PC49) | Potency (SC27B) | Potency (TAB109) | Potency (TAB113) | Potency (TAB165) | Potency (W2) | outcome (CRL-7250) | max response (HEK293) -0.27% | outcome (HaCat [1]) | max response (NIH3T3 [2]) -9.5% | outcome (HACAT [3]) | Potency (MCC-13) | Potency (MCC-26) | Potency (MKL-1) | Potency (MKL-2)

CCOC(=O)COc1ccc2c(C)c(CCN(CC)CC)c(=O)oc2c1Cl
inactive: Potency (PC15) | Potency (PC26) | Potency (PC49) | Potency (SC27B) | Potency (TAB109) | Potency (TAB113) | Potency (W2) | outcome (HEK293) | max response (HaCat [1]) -12.1% | max response (KB-3-1) 7.91% | max response (NIH3T3 [2]) 1.29% | outcome (HEK293T) | Potency (MCC-13) | Potency (MCC-26)
active: Potency (CRL-7250) 29900 nM

C=CCc1ccc(O)c(OC)c1
inactive: Potency (PC15) | Potency (PC26) | Potency (PC49) | Potency (SC27B) | Potency (TAB109) | Potency (TAB113) | Potency (TAB165) | Potency (W2) | outcome (CRL-7250) | outcome (HEK293) | max response (HaCat [1]) -0.0642% | max response (NIH3T3 [2]) 3.27% | outcome (HEK293T) | Potency (MCC-13) | Potency (MKL-1) | Potency (MKL-2)

CCOc1ccc(NC(=O)CC(C)O)cc1 (stereo not given)
inactive: Potency (PC15) | Potency (PC26) | Potency (PC49) | Potency (SC27B) | Potency (TAB109) | Potency (TAB113) | Potency (TAB165) | max response (CRL-7250) -0.463% | max response (HEK293) 2.44% | max response (HaCat [1]) -5.23% | max response (KB-3-1) -22.8% | max response (NIH3T3 [2]) 4.45% | Potency (MCC-13) | Potency (MKL-1) | Potency (MKL-2)

COc1cccc2c1C(=O)c1c(O)c3c(c(O)c1C2=O)C[C@@](O)(C(=O)CO)C[C@@H]3O[C@H]1C[C@H](N)[C@H](O)[C@H](C)O1
inactive: max response (KB-3-1) -13.1%
active: Potency (CRL-7250) 1330 nM | Potency (HEK293) 266 nM | Potency (HaCat [1]) 944 nM | Potency (NIH3T3 [2]) 150 nM | Potency (MCC-13) 5960 nM | Potency (MCC-26) 2110 nM | Potency (MKL-1) 211 nM

CC(C)COC(=O)c1ccc(N)cc1
inactive: Potency (PC15) | Potency (PC26) | Potency (PC49) | Potency (SC27B) | Potency (TAB113) | Potency (TAB165) | Potency (W2) | max response (CRL-7250) 2.7% | max response (HEK293) -1.38% | outcome (HaCat [1]) | max response (NIH3T3 [2]) 3.91% | outcome (HACAT [3]) | Potency (MCC-13) | Potency (MCC-26) | Potency (MKL-1) | Potency (MKL-2)

OCc1ccccc1O
inactive: Potency (PC15) | Potency (PC26) | Potency (PC49) | Potency (SC27B) | Potency (TAB109) | Potency (TAB113) | Potency (TAB165) | max response (CRL-7250) 2.81% | outcome (HEK293) | max response (HaCat [1]) -18.5% | max response (NIH3T3 [2]) 3.42% | outcome (HEK293T) | Potency (MCC-13) | Potency (MCC-26) | Potency (MKL-1) | Potency (MKL-2)
